3CLpro inhibitor: SARS-CoV 3CLpro protease inhibition. AID 1706. recombinant SARS-CoV 3CLpro, quenched FRET peptide cleavage. P0C6X7. hit rate 0.14% among 290,000. inhibition, % at 6 µM; in the data active = inhibition above about 12%
RecA intein inh: Mtb RecA intein splicing inhibition. P9WHJ3. cell-free RecA intein splicing, fluorescence. inhibition, % (concentration not given with the values). hit rate 0.75% among 290,000. AID 2221; in the data active = inhibition above about 30%
CCHF vOTU inh-1: CCHFV vOTU protease inhibition | hit rate 0.55% among 370,000 | Pep-AMC fluorescence | AID 651958 | inhibition, % at 11.5 µM
DUSP3 inh: DUSP3 (human) phosphatase inhibition. recombinant VHR phosphatase, pNPP absorbance. inhibition, % at 13.3 µM. AID 1654. hit rate 0.52% among 290,000; in the data active = inhibition above about 50%
Target sequence (P51452 whole entry, looked up): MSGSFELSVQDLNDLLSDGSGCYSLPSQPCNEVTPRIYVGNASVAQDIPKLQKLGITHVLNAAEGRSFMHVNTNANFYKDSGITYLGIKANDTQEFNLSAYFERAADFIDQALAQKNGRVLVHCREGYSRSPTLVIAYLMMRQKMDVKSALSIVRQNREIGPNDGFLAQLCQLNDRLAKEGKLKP
CCHF vOTU inh-2: CCHFV vOTU protease inhibition, confirmation; shares compounds with CCHF vOTU inh-1; Recombinant CCHFV vOTU, Pep-AMC fluorescence; inhibition, % at 11.5 µM; hit rate 17% among 1,900; AID 686976
Hits are given with their value; n = inactive; x = not tested or not shown. An excerpt weighted towards active compounds, which were near 1.5% of everything screened. Cut-off read from the data, not from the text of the source, unless noted: active = inhibition above about 30%; inactive = the rest.

SMILES | 3CLpro inhibitor | RecA intein inh | CCHF vOTU inh-1 | DUSP3 inh | CCHF vOTU inh-2
Cc1cccc(-c2onc3ccc(C(=O)/C=C/N(C)C)cc23)c1 | n | n | 33 | n | n
C=CCOC(=O)N1CCN(C(=O)c2ccc3nc(C)n(C4CCCC4)c3c2)CC1 | x | x | n | x | x
O=C(O)c1cccc(Cn2c(Cl)c(/C=N/NC(=O)c3cc4ccccc4cc3O)sc2=O)c1 | n | n | 30 | n | n
CC(=O)N1CCc2c(sc(NC(=O)C3CC3)c2-c2nc3ccccc3s2)C1 | n | 30 | 50 | n | n
CCC(=O)N1CCN(c2ccc(NC(=S)NC(=O)c3cc4ccccc4o3)cc2)CC1 | n | n | 34 | n | n
CC(C)(C)OC(=O)NCCCC[C@H](NC(=O)c1[nH]cnc1C(=O)N[C@@H](Cc1ccccc1)C(=O)OCc1ccccc1)C(=O)OC(C)(C)C | x | x | 31 | x | n
COc1ccc(C2C(C(=O)N3CCCC3)c3cc(OC)c(OC)cc3C(=O)N2C)cc1OC (stereo not given) | n | n | 31 | n | n
COc1ccccc1-c1sc2cc3c(cc2c1-c1ccc(O)cc1)OCO3 | x | x | 30 | x | n
CCOCCCNC1=C(Cl)C(=O)c2ccccc2C1=O | n | n | 46.5 | n | 59.6
COc1cc(/C=C2/C(=O)NN(c3ccc(Cl)c(Cl)c3)C2=O)cc([N+](=O)[O-])c1O | n | n | 37.8 | n | n
Nc1cc2c(cc1Br)[nH]c(=O)c1ccccc12 | x | x | 100.5 | x | 83.7
Cc1onc(-c2c(Cl)cccc2Cl)c1CO/N=C(\C#N)c1c(Cl)cccc1Cl | n | x | n | n | x
O=C(O)/C=C/c1ccc(S(=O)(=O)Nc2ccc3[nH]c(=O)[nH]c3c2)cc1 | n | n | 33 | n | n
O=C(Nc1sc2c(c1C(=O)NCCCO)CCCC2)c1ccccc1 | n | n | n | n | x
CC(NC1=CC(=O)c2cccnc2C1=O)C(O)c1ccccc1 (stereo not given) | x | x | 101.2 | x | 94.0
COC1=CC(=O)c2nc(Cl)ccc2C1=O | x | x | 113 | x | 100
CCCc1ccc(Oc2cn[nH]c2-c2ccc(O)c(C)c2O)cc1 | n | n | 36 | n | n
Cc1nn(-c2ccccc2)c2sc(C(=O)N3CCN(S(=O)(=O)c4ccc(Br)s4)CC3)cc12 | x | x | n | x | x
C[C@H](NC(=O)OCc1ccccc1)P(=O)(O)O | x | x | n | x | x
C[n+]1cccc2c(Br)ccc([O-])c21 | 13 | n | 103 | n | 42
CCNC(=O)C1(C)CCCN(Cc2ccccc2-c2ccccc2)C1 (stereo not given) | x | x | n | x | x
O=C1NC[C@H](CCCCN2C[C@@H](Cc3ccccc3)N(CC3CCCCC3)C(=O)C2=O)N(CCC2CCCCC2)C1=O | x | x | n | x | x
COc1cc(/C=N/n2c(C3CCCCC3)n[nH]c2=S)ccc1O | n | n | 31 | 58 | n
CCOc1ccc(CCN2C(=S)N([C@@H](Cc3ccccc3)CN3CCCC3CN3C(=S)NC[C@@H]3Cc3ccccc3)C[C@@H]2Cc2ccc(O)cc2)cc1 (stereo not given in full) | x | x | 30 | x | n
Nc1ccccc1C(=O)N1CCc2ccccc21 | n | n | 49 | n | n
SMILES | 3CLpro inhibitor | RecA intein inh | CCHF vOTU inh-1 | DUSP3 inh | CCHF vOTU inh-2
CCCCNC(=O)C[C@H]1C[C@@]2(C(=O)OC)C(=C[C@H](C(C)(C)C)O[C@@H]2C)N(CCC2=CCCCC2)C1=O | x | x | n | x | x
COc1ccc(NC(=O)c2ccccc2NC(=O)c2ccccc2)cc1 | n | n | n | n | x
CCN(CC)c1ccc(CNc2nc3ccccc3n2CCN2CCCCC2)cc1 | n | n | 30 | n | n
O=C(O)c1ccccc1Nc1ccc([N+](=O)[O-])cc1 | n | n | n | n | x
COc1ccccc1C(=O)n1ccc2ccc(-c3ccc4ccn(Cc5ccc(C#N)cc5)c4c3)cc21 | x | x | n | x | x
CCC(=O)NC(c1cccs1)c1cc([N+](=O)[O-])c2cccnc2c1O (stereo not given) | n | n | 38 | n | 33
Cc1nnc(NC(=O)c2c(-c3ccccc3)noc2C)s1 | n | n | n | n | x
COc1ccccc1N(C)S(=O)(=O)c1ccc(C(=O)NNC(=O)c2ccccc2O)cc1 | x | x | 30 | x | n
CN1CCN(C2=C(Cl)C(=O)c3ccccc3C2=O)CC1 | x | x | 106 | x | 99
Cc1ccc2c(c1)c1nnc(SCC(=O)Nc3cccc(Cl)c3C)nc1n2CC(=O)O | n | x | n | n | x
CCCCOC(=O)Cn1c(=O)n(CC(=O)OCCCC)c2ccccc21 | n | n | n | n | x
O=C(Nc1ccc(Cl)c(Cl)c1)C1CCN(c2nnc(-n3cccc3)s2)CC1 | x | x | n | x | x
CCOc1ccc(CCN2C(=O)C(=O)N([C@@H](CC(C)C)CN3CCC[C@H]3CN3C(=O)C(=O)NC[C@@H]3Cc3ccc(O)cc3)C[C@@H]2Cc2ccccc2)cc1 | x | x | 30 | x | n
COc1cc(NC(=O)CN2C(=O)CN(C)C2=O)c(C)cc1[N+](=O)[O-] | n | n | n | n | x
Cc1[nH]n(-c2ccccc2)c(=O)c1-c1ccccc1 | n | n | n | n | x
Nc1cc(Cl)nnc1Cl | n | n | n | n | x
C[C@@H]1CN([C@@H](C)CO)C(=O)CCCn2nncc2CO[C@H]1CN(C)C(=O)Nc1ccccc1C(F)(F)F | x | x | 30 | x | n
COC(=O)[C@]12C[C@H](CC(=O)NCCC(C)C)C(=O)N(CCC3=CCCCC3)C1=C[C@H](C(C)(C)C)O[C@@H]2C | x | x | 30 | x | n
COc1ccc(CNC(=O)c2cc(-c3ccccc3)c(N3CCOCC3)s2)cc1OC | x | x | n | x | x
CCCCn1c(NS(=O)(=O)c2ccccc2)c(C(=O)OCC)c2nc3ccccc3nc21 | n | n | 34.8 | n | 74.1
Cc1ccc(S(=O)(=O)/N=C2/C=C(Sc3ncn[nH]3)C(=O)c3ccccc32)c(C)c1 | n | x | x | n | x
CCOC(=O)C1(Cc2cccc(OC)c2)CCN(Cc2cccc(O)c2)CC1 | n | n | 30.7 | n | n
COCCN1C2=C(C(=O)CC(C)(C)C2)C(c2ccc(OC)c(OC)c2)C2=C1CC(C)(C)CC2=O | n | n | n | n | x
C[C@@H](NC(=O)c1nc[nH]c1C(=O)N[C@@H](CCCCNC(=O)OC(C)(C)C)C(=O)OC(C)(C)C)c1ccccc1 | n | n | 35 | n | n
CCC(=O)N1N=C(c2cccs2)CC1c1ccc(C)cc1 (stereo not given) | n | n | n | n | x
COC(=O)c1scc(C)c1NC(=O)/C=C/C(=O)O | n | n | n | n | x
NC(=O)c1sc2nc3c(c(-c4ccco4)c2c1N)CCC3 | n | n | 49 | n | n
CCCN(C(=O)c1ccc(N(C)S(=O)(=O)c2ccc(C)cc2)cc1)C1CCS(=O)(=O)C1 (stereo not given) | x | n | n | x | x

Screens: PubChem, several laboratories
